Inconclusive results are not listed. Calls of active or inactive are those of the source. Unless noted, calls come from the whole dose curve; as a rule, active = well fitted curve in the direction sought with a large enough effect in the repeat runs; inconclusive = weak or mixed curves; inactive = no such curve, though single readings can be large; an effect the other way counts as inactive or inconclusive.
What was measured:
[1] = molecular target: Retinoic acid receptor RXR-alpha (Homo sapiens) (UniProt P19793); assay: qHTS assay to identify small molecule agonists of the RXR signaling pathway (AID 1159527; calls by dose curve; note: nearly all actives have a fitted effect of over 35% in size; note: potency is the fitted concentration of half-maximal effect)
In short: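 Cells plated at 2,000/well, rested 5 hr at 37 C, pin-dosed with DMSO compound solutions, incubated 16 hr, then loaded with B/G FRET substrate for 2 hr at RT before dual-emission fluorescence reading.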

[2] = qHTS assay to identify small molecule agonists of the RXR signaling pathway - cell viability counter screen (AID 1159529);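 note: HEK 293T cells carrying an RXR-alpha UAS beta-lactamase reporter; series mostly up to about 77 µM; nearly all actives have a fitted effect of over 50% in size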
In short: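 Steps: seed RXR-alpha-UAS-bla HEK 293T cells in assay medium containing 2% charcoal-stripped FBS; incubate 5 hr; add compounds in DMSO; incubate 16 hr at 37 C; after the bla read, add CellTiter-Glo and read luminescence at 30 min.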

[3] = qHTS assay to identify small molecule antagonists of the retinoid acid receptor (RAR) signaling pathway - cell viability counter screen (AID 1159551); note: nearly all actives have a fitted effect of over 35% in size
In short: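 C3RL4 cells were seeded overnight at 37 C, then treated with compounds plus 1 uM (final) retinol for 6 h at 37 C. Viability was read as ATP by CellTiter-Glo luminescence after 30 min at room temperature.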

[4] = qHTS assay to identify small molecule antagonists of the retinoic acid receptor (RAR) signaling pathway (AID 1159552; note: nearly all actives have a fitted effect of over 50% in size)
In short: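 Retinol at 1 uM final stimulated RARE-luciferase expression in C3RL4 cells exposed to test compounds for 6 hr at 37 C. Reduced luminescence, read 30 min after detection reagent, indicated pathway antagonism.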

Measured: Potency

Chain of Retinoic acid receptor RXR-alpha (Homo sapiens) (P19793 whole entry, looked up): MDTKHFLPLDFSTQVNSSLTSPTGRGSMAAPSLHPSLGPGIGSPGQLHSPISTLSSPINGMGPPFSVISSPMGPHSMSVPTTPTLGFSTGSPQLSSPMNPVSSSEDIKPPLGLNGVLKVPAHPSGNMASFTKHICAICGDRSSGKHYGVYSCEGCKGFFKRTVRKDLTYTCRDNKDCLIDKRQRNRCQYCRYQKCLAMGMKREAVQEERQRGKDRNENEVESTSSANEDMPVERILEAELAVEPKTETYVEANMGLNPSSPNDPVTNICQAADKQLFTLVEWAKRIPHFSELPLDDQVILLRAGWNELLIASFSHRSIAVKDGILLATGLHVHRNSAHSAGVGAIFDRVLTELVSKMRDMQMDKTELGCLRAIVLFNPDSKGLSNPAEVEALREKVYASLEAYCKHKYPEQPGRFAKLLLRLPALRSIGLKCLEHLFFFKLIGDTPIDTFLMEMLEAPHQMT

CCC(C=O)CC
inactive: [1] | [2] | [3]

CO[C@@H]1[C@@H](OC(N)=O)[C@@H](O)[C@H](Oc2ccc3c(O)c(NC(=O)c4ccc(O)c(CC=C(C)C)c4)c(=O)oc3c2C)OC1(C)C
inactive: [1] | [2] | [3]

Cc1c(I)c(=O)n(-c2ccccc2)n1C
inactive: [1] | [2] | [3]

CCC(CC)CO
inactive: [1] | [2] | [3]

CC(C)(C)c1n[nH]c(=S)n(N)c1=O
inactive: [1] | [2] | [3]

BrCCCCCBr
inactive: [1] | [2] | [3]

COc1nccnc1NS(=O)(=O)c1ccc(N)cc1
inactive: [1] | [2] | [3]

COCCOCCOCCOCCOCCO
inactive: [1] | [2] | [3]

OCCN(CCO)c1cccc(Cl)c1
inactive: [1] | [2] | [3]

CN=C(NC#N)Nc1ccc(C2=NNC(=O)CC2C)cc1 (stereo unspecified)
inactive: [1] | [2] | [3]

CCCC/C=C\CCCCCCCCCC=O
inactive: [1] | [2] | [3]

COc1cc2c(cc1OC)[C@@H]1CC(=O)[C@@H](CC(C)C)CN1CC2
inactive: [1] | [2] | [3]

On1nnc2ccccc21
inactive: [2] | [3]
active: [1] 4.9 µM

CCCCNC1CC(C)(C)NC(C)(C)C1
inactive: [1] | [2] | [3]

Cc1ccccc1OCC(O)CO (stereo unspecified)
inactive: [1] | [2] | [3]

CC(C)(C)NC(N)=O
inactive: [1] | [2] | [3]

COCCOCCOCCOCCO
inactive: [1] | [2] | [3]

Cc1ccc(S(=O)(=O)O)c(C)c1
inactive: [1] | [2] | [3]

Cc1cccc(C)c1NC(=O)c1ccccc1C(=O)O
inactive: [1] | [2] | [3]

NS(=O)(=O)c1ccc(NC(=O)CCC(=O)O)cc1
inactive: [1] | [2] | [3]

CC(C)CCCC(C)(C)O
inactive: [1] | [2] | [3]

C=C(C)C(=O)OCCOP(=O)(O)OCCOC(=O)C(=C)C
inactive: [1] | [2] | [3]

O=C(OCc1ccccc1)C(=O)OCc1ccccc1
inactive: [1] | [2] | [3]

Cc1ccc(C=O)cc1C
inactive: [1] | [2] | [3]

OCCC(F)(F)C(F)(F)C(F)(F)C(F)(F)C(F)(F)C(F)(F)C(F)(F)C(F)(F)F
inactive: [1] | [2] | [3]

CN(C)c1ccc(C=O)cc1
inactive: [1] | [2] | [3]

ClCCCl
inactive: [1] | [2] | [3]

CNC(=O)[C@H]1O[C@@H](n2cnc3c(NCc4cc(Cl)ccc4OCc4cc(C)no4)ncnc32)[C@H](O)[C@@H]1N
inactive: [1] | [2] | [3]

CC(=O)NCCCCCC(=O)O
inactive: [1] | [2] | [3]

COc1cc(NS(=O)(=O)c2ccc(N)cc2)nc(OC)n1
inactive: [1] | [2] | [3]

O=S(=O)(O)c1ccc2cc(O)c(S(=O)(=O)O)cc2c1
inactive: [1] | [2] | [3] | [4]

Cc1cccc2nccnc12
inactive: [1] | [2] | [3] | [4]

O=C(O)C(=O)Cc1ccccc1
inactive: [1] | [2] | [3] | [4]

Nc1ncnc(Nc2ccccc2)n1
inactive: [1] | [2] | [3] | [4]

C=CC(OCC)OCC
inactive: [1] | [2] | [3] | [4]

CC(C)(C)c1cc(CCC(=O)NN)cc(C(C)(C)C)c1O
inactive: [1] | [2] | [3] | [4]

O=S(=O)(O)c1cc(O)c2ccc(Nc3ccccc3)cc2c1
inactive: [1] | [2] | [3] | [4]

Cc1[nH]cnc1-c1ccc(Cl)cc1
inactive: [1] | [2] | [3] | [4]

CCCOC(=O)C(C)O (stereo unspecified)
inactive: [1] | [2] | [3] | [4]

CCOCCOCCOCC
inactive: [1] | [2] | [3] | [4]

CC(C)OC(=O)CCCCC(=O)OC(C)C
inactive: [1] | [2] | [3] | [4]

CC(=O)Nc1ccc(S(=O)(=O)Nc2ccc([N+](=O)[O-])cc2)cc1
inactive: [1] | [2] | [3] | [4]

Cc1cc2cc3c(C)cc(=O)oc3c(C)c2o1
inactive: [1] | [2] | [3] | [4]

COc1ccc2nc(SCc3ncc(C)c(OC)c3C)[nH]c2c1
inactive: [1] | [2] | [3] | [4]

Reference: PubChem BioAssay (Tox21)
